# From PubChem BioAssay (NCATS)
# Results filed as inconclusive are left out. The source made the active and inactive calls. The call rests on the fitted dose curve; in most records, active means well fitted cell-killing curve with a large enough effect; inconclusive means small, poorly fitted or top-dose-only effect; inactive means flat fitted curve, though single readings scatter.
# Experiment: Cell Viability - LYMP2-008 (AID 980);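 further: cells exposed to compound for 24 h at 37 °C; nearly all actives have a fitted effect of over 60% in size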
# Conditions: LYMP2-008 lymphoblastoid cell viability, qHTS; series mostly up to 92.2 µM; activity change, negative = cytotoxicity: at the top concentration
# From the text: NIH Chemical Genomics Center [NCGC]
# NIH Molecular Libraries Screening Centers Network [MLSCN]
# National Institutes of Environmental Health Sciences [NIEHS]
# National Toxicology Program [NTP]
# We have developed a 1536-well cell-based assay for quantitative high throughput screening (qHTS) against a number of cell lines to determine in vitro cytotoxicity of small molecules. This particular assay uses a human lymphoblastoid cell line (LYMP2-008) purchased from Coriell Institute for Medical Research.
# NCGC Assay Protocol Summary:
# The CellTiter-Glo luminescent cell viability assay (Promega) is a homogeneous method to measure the number of viable cells in culture. The end point readout of this assay is based on quantitation of intracellular ATP, an indicator of metabolic activity, using the luciferase reaction. Luciferase catalyzes the oxidation of beetle Luciferin to oxyluciferin and light in the presence of ATP. The luminescent signal is proportional to amount of ATP present.
# Using the CellTiter-Glo luminescent cell viability assay, the amount of cellular ATP was measured in the lymphoblastoid cell line with complete culture medium following compound treatment for 24 hours. The assay was performed in opaque white Kalypsys 1536-well plates. In the screen, tetraoctylammonium bromide was used as positive control. Library compounds were measured for their ability to cause acute toxicity in the cell line, as reflected by a decrease in intracellular ATP levels, in a concentration-dependent manner. […] AC50 values were determined from concentration-response data modeled with the standard Hill equation.
# qHTS protocol for CellTiter Glo lymphoblastoid cellular assay
# [Step] [Parameter] [Value] [Description]
# 1. Reagent; 5 uL; 2500 lymphoblastoid cells/well
# 2. Time; 5 hr; 37 C incubation
# 4. Controls; 23 nL; Tetraoctylammonium bromide 6.4pM to 92 uM
# 5. Time; 24 hr; 37 C incubation
# 6. Reagent; 5 uL; CellTiter Glo reagent
# 7. Time; 30 min; Room Temperature
# 8. Detection; Luminescence; Viewlux plate reader
# Keywords: cell viability, cytotoxicity, lymphoblastoid cell line, luminescence, NTPHTS, NTPHTS_NCGC, NIEHS, DSSTox, MLSMR, MLSCN, NIH Roadmap, qHTS, NCGC
# On the % scale 0 is the no-effect control and ±100 the full control effect.
row,SMILES,"activity change, negative = cytotoxicity"
1,CCCC=O,9.62% (inactive)
2,C=C(C)C(N)=O,-0.683% (inactive)
3,CC(C)(O)CCC(C)(C)O,-14.9% (inactive)
4,CO[Si](CCCNCCC[Si](OC)(OC)OC)(OC)OC,-10.9% (inactive)
5,O=C(O)c1ccccc1Cl,-9.7% (inactive)
6,CC(=O)CCc1ccccc1,-9.35% (inactive)
7,CCCCCCC(=O)O,-13.8% (inactive)
8,O=CNc1ccccc1,-1.3% (inactive)
9,Cc1cccc2cccnc12,-12.5% (inactive)
10,CCCC(Cl)CCCC(Cl)CCC(Cl)CCC(Cl)CCC(Cl)CCCC(Cl)CCC (stereo not given),3.12% (inactive)
11,BrC/C=C/CBr,-8.96% (inactive)
12,CCOC(=O)OCC,-2.03% (inactive)
13,O=C(Cl)c1c(Cl)cccc1Cl,-2.75% (inactive)
14,O=C(Cl)c1cccc([N+](=O)[O-])c1,1.07% (inactive)
15,CC(C)(C)OC=O,-1.37% (inactive)
16,C1CCOC1,-5.93% (inactive)
17,Cc1cscn1,1.39% (inactive)
18,O=[N+]([O-])c1ccccc1CCO,-0.661% (inactive)
19,Cc1c(C(=O)O)cccc1[N+](=O)[O-],6.52% (inactive)
20,CCOC(=O)C(C)C(C)=O (stereo not given),-11.3% (inactive)

row,SMILES,"activity change, negative = cytotoxicity"
1,O=[N+]([O-])c1ccc2nc[nH]c2c1,-2.77% (inactive)
2,Nc1ccccc1[N+](=O)[O-],-2.14% (inactive)
3,Cc1ccc(Br)cc1,-1.35% (inactive)
4,OC1CCCC1,6.63% (inactive)
5,CC(=O)OC(C)=O,2.69% (inactive)
6,CCNc1ccccc1,-0.0528% (inactive)
7,C=CCOC(=O)COCCC(C)C,-2.94% (inactive)
8,Cc1cc(C(=O)O)ccc1[N+](=O)[O-],0.594% (inactive)
9,c1ccc(Oc2ccccc2)cc1,-9.46% (inactive)
10,C=C(C)C(=O)OCC(C)C,-11.1% (inactive)
11,CC(=O)OCCC(C)C,-2.97% (inactive)
12,Cc1ccc(N(C)C)cc1,-4.75% (inactive)
13,CC(=O)Nc1ccc(C)cc1,-9.26% (inactive)
14,Cc1ccc(S(=O)(=O)NC2CCCCC2)cc1,-7.88% (inactive)
15,C=CC(=O)OCCCC,3.97% (inactive)
16,O=C(O)c1cc(Cl)cc(Cl)c1,5.16% (inactive)
17,Cc1cc(C)c(N)cc1C,-7.32% (inactive)
18,NC=O,-6.12% (inactive)
19,COC(=O)CCC(=O)OC,-7.46% (inactive)
20,CCC(C)(C)OC,-7.37% (inactive)
